Test results reported in PubChem BioAssay AID1159580 (chemical genetic matrix, 2015).
Where “and” joins values, the source holds several entries; their conditions need not be identical. Equal values may be shown once. The whole screen tested about 5,500 compounds, of which about 2,000 (36%) were called active. Another 18% or so got no clear call; they are omitted. No stated cut-off is given here; in the data, active means normalized growth mostly below about 0.91 (no sharp cut-off); inconclusive means no clear call, values can overlap the other calls; inactive means mostly above about 0.92. Some of the results follow.

Test: chemical genetic growth profiling, strain panel (AID 1159580);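 further: tested at 20 µM; growth read once vehicle control cultures reached saturation at 30 °C; 1 = growth at the plate median or of vehicle wells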
Settings: growth OD

Measured: normalized growth

Cn1c(=O)[nH]c2ncn(C)c2c1=O
active: S. cerevisiae deletion strains, locus YNL248C, strain rpa49, stronger effect = lower value 0.874
inactive: S. cerevisiae deletion strains, locus YJR043C, strain POL32, stronger effect = lower value 1.02 | S. cerevisiae deletion strains, locus YJR075W, strain HOC1, stronger effect = lower value 1.01 and 1 | S. cerevisiae deletion strains, locus YKL009W, strain mrt4, stronger effect = lower value 1.03 | S. cerevisiae deletion strains, locus YKL068W, stronger effect = lower value 0.988 | S. cerevisiae deletion strains, locus YKL085W, strain MDH1 (second series), stronger effect = lower value 0.993 | S. cerevisiae deletion strains, locus YKL085W, strain MDH1, stronger effect = lower value 0.993 | S. cerevisiae deletion strains, locus YKL160W, strain elf1, stronger effect = lower value 1.02 | S. cerevisiae deletion strains, locus YKL190W, strain CNB1, stronger effect = lower value 1.01 | S. cerevisiae deletion strains, locus YKR001C, strain vps1, stronger effect = lower value 0.997 | S. cerevisiae deletion strains, locus YKR026C, strain gcn3, stronger effect = lower value 0.964 | S. cerevisiae deletion strains, locus YKR091W, strain srl3, stronger effect = lower value 0.98 | S. cerevisiae deletion strains, locus YLL001W, strain dnm1, stronger effect = lower value 0.988 | S. cerevisiae deletion strains, locus YLL026W, stronger effect = lower value 0.989 | S. cerevisiae deletion strains, locus YLL041C, strain sdh2, stronger effect = lower value 0.978 | S. cerevisiae deletion strains, locus YLR027C, strain aat2, stronger effect = lower value 1 | S. cerevisiae deletion strains, locus YLR039C, strain RIC1, stronger effect = lower value 1.02 | S. cerevisiae deletion strains, locus YLR058C, strain SHM2, stronger effect = lower value 1.01 | S. cerevisiae deletion strains, locus YLR102C, strain apc9, stronger effect = lower value 0.995 | S. cerevisiae deletion strains, locus YLR221C, strain rsa3, stronger effect = lower value 0.943 | S. cerevisiae deletion strains, locus YLR258W, strain gsy2, stronger effect = lower value 0.993 | S. cerevisiae deletion strains, locus YLR262C, strain YPT6 (second series), stronger effect = lower value 0.983 | S. cerevisiae deletion strains, locus YLR262C, strain YPT6, stronger effect = lower value 1.03 | S. cerevisiae deletion strains, locus YLR268W, strain sec22, stronger effect = lower value 0.988 | S. cerevisiae deletion strains, locus YLR320W, strain mms22, stronger effect = lower value 0.97 | S. cerevisiae deletion strains, locus YLR330W, strain CHS5, stronger effect = lower value 1.01 | S. cerevisiae deletion strains, locus YLR342W, strain FKS1 (second series), stronger effect = lower value 1.03 | S. cerevisiae deletion strains, locus YLR342W, strain FKS1, stronger effect = lower value 0.975 | S. cerevisiae deletion strains, locus YLR357W, strain rsc2, stronger effect = lower value 0.97 | S. cerevisiae deletion strains, locus YLR370C, strain arc18, stronger effect = lower value 0.966 | S. cerevisiae deletion strains, locus YLR371W, strain rom2, stronger effect = lower value 0.986 | S. cerevisiae deletion strains, locus YLR384C, strain iki3, stronger effect = lower value 0.97 | S. cerevisiae deletion strains, locus YLR418C, strain cdc73, stronger effect = lower value 1 | S. cerevisiae deletion strains, locus YML016C, strain PPZ1, stronger effect = lower value 1.01 | S. cerevisiae deletion strains, locus YML032C, strain rad52, stronger effect = lower value 0.995 | S. cerevisiae deletion strains, locus YML120C, strain ndi1, stronger effect = lower value 0.995 | S. cerevisiae deletion strains, locus YML124C, strain tub3, stronger effect = lower value 0.993 | S. cerevisiae deletion strains, locus YMR058W, strain fet3, stronger effect = lower value 0.981 | S. cerevisiae deletion strains, locus YMR078C, strain ctf18, stronger effect = lower value 0.984 | S. cerevisiae deletion strains, locus YMR125W, strain sto1, stronger effect = lower value 0.987 | S. cerevisiae deletion strains, locus YMR129W, stronger effect = lower value 0.984 | S. cerevisiae deletion strains, locus YMR205C, strain PFK2, stronger effect = lower value 0.995 | S. cerevisiae deletion strains, locus YMR223W, strain ubp8, stronger effect = lower value 1.01 | S. cerevisiae deletion strains, locus YMR231W, strain pep5, stronger effect = lower value 0.961 | S. cerevisiae deletion strains, locus YMR263W, strain SAP30, stronger effect = lower value 1.01 and 0.996 | S. cerevisiae deletion strains, locus YMR307W, strain GAS1, stronger effect = lower value 1.06 and 0.981 | S. cerevisiae deletion strains, locus YNL067W, strain RPL9B, stronger effect = lower value 1.01 | S. cerevisiae deletion strains, locus YNL071W, strain lat1, stronger effect = lower value 0.974 | S. cerevisiae deletion strains, locus YNL128W, strain TEP1, stronger effect = lower value 1.02 | S. cerevisiae deletion strains, locus YNL153C, strain GIM3, stronger effect = lower value 1.01 and 0.984 | S. cerevisiae deletion strains, locus YNL175C, strain NOP13, stronger effect = lower value 0.997 | S. cerevisiae deletion strains, locus YNL197C, strain WHI3, stronger effect = lower value 0.995 | S. cerevisiae deletion strains, locus YNL209W, strain ssb2, stronger effect = lower value 0.99 | S. cerevisiae deletion strains, locus YNL224C, strain SQS1, stronger effect = lower value 0.99 | S. cerevisiae deletion strains, locus YNL233W, strain BNI4, stronger effect = lower value 1.01 | S. cerevisiae deletion strains, locus YNL250W, strain rad50, stronger effect = lower value 0.994 | S. cerevisiae deletion strains, locus YNL271C, strain bni1, stronger effect = lower value 0.993 | S. cerevisiae deletion strains, locus YNL298W, strain CLA4, stronger effect = lower value 1 | S. cerevisiae deletion strains, locus YNL307C, strain MCK1, stronger effect = lower value 1.01 | S. cerevisiae deletion strains, locus YNL322C, strain KRE1 (second series), stronger effect = lower value 0.989 | S. cerevisiae deletion strains, locus YNL322C, strain KRE1, stronger effect = lower value 1 and 1.01 | S. cerevisiae deletion strains, locus YNR049C, strain mso1, stronger effect = lower value 0.974 | S. cerevisiae deletion strains, locus YNR052C, strain pop2, stronger effect = lower value 0.992 | S. cerevisiae deletion strains, locus YOL006C, strain TOP1, stronger effect = lower value 1.04 | S. cerevisiae deletion strains, locus YOL012C, strain htz1 0.946 | S. cerevisiae deletion strains, locus YOL147C, strain pex11, stronger effect = lower value 0.988 | S. cerevisiae deletion strains, locus YOR001W, strain rrp6, stronger effect = lower value 0.925 | S. cerevisiae deletion strains, locus YOR061W, strain CKA2, stronger effect = lower value 1.01 | S. cerevisiae deletion strains, locus YOR069W, strain VPS5, stronger effect = lower value 1.01 | S. cerevisiae deletion strains, locus YOR070C, strain gyp1, stronger effect = lower value 0.985 | S. cerevisiae deletion strains, locus YOR080W, strain dia2, stronger effect = lower value 0.977 | S. cerevisiae deletion strains, locus YOR083W, strain WHI5 (second series), stronger effect = lower value 1.02 | S. cerevisiae deletion strains, locus YOR083W, strain WHI5, stronger effect = lower value 1.03 | S. cerevisiae deletion strains, locus YOR106W, strain vam3, stronger effect = lower value 1.01 | S. cerevisiae deletion strains, locus YOR136W, strain idh2, stronger effect = lower value 0.995 | S. cerevisiae deletion strains, locus YOR144C, strain elg1, stronger effect = lower value 0.98 | S. cerevisiae deletion strains, locus YOR184W, strain ser1, stronger effect = lower value 0.991 | S. cerevisiae deletion strains, locus YOR265W, strain rbl2, stronger effect = lower value 0.974 | S. cerevisiae deletion strains, locus YOR270C, strain vph1, stronger effect = lower value 0.971 | S. cerevisiae deletion strains, locus YOR290C, strain snf2, stronger effect = lower value 1.01 | S. cerevisiae deletion strains, locus YOR316C, strain cot1, stronger effect = lower value 0.987 | S. cerevisiae deletion strains, locus YPL051W, strain arl3, stronger effect = lower value 0.982 | S. cerevisiae deletion strains, locus YPL055C, strain LGE1, stronger effect = lower value 1.04 | S. cerevisiae deletion strains, locus YPL078C, strain atp4, stronger effect = lower value 1.01 | S. cerevisiae deletion strains, locus YPL106C, strain sse1, stronger effect = lower value 0.984 | S. cerevisiae deletion strains, locus YPL240C, strain hsp82, stronger effect = lower value 0.971 | S. cerevisiae deletion strains, locus YPL241C, strain CIN2, stronger effect = lower value 1.01 | S. cerevisiae deletion strains, locus YPR119W, strain clb2, stronger effect = lower value 0.983 | S. cerevisiae deletion strains, locus YPR141C, strain kar3, stronger effect = lower value 0.987 | S. cerevisiae deletion strains, locus YPR163C, strain tif3, stronger effect = lower value 0.977 | S. cerevisiae deletion strains, locus YPR167C, strain met16, stronger effect = lower value 0.994 | S. cerevisiae deletion strains, strain wtn01, stronger effect = lower value 0.992 | S. cerevisiae strains, strain wild type, stronger effect = lower value 1
